# Test results: ChEMBL document CHEMBL3988442, “University of Dundee, Small-Polar-MMV Screening Library” (2021)
# The campaign covered roughly 69,000 compounds. About 1,000 (1.4%) showed an effect of 50% or more. The entries come from a sample that favours strong results as a whole.
# Tested on: Leishmania donovani
# Test: Leishmania intramacrophage assay
# Assay type: functional, organism-based
# Design: scale not given: in the data most compounds retested in dose-response had high values
smiles,measurement,setting,value
CCN(CC)Cc1cc(=O)n2c(n1)CN(C(=O)c1ccc[nH]1)CCC2,Percent Effect,"30.3 µM, […]",36.34%
c1ccc(-c2nnc3ccc(N4CCC5(CCOC5)C4)nn23)cc1 (configuration not stated),Percent Effect,"30.3 µM, […]",-7.106%
CCN(CCCNC(=O)Nc1ccccc1C(C)C)S(C)(=O)=O,Percent Effect,"30.3 µM, […]",27.9%
O=C(NCCCN1CCCCC1)c1ccc(-n2ccc3ccccc32)s1,Percent Effect,"30 µM, 30.03 µM",94.7%
O=C(NCCCN1CCCC1=O)c1ccc(-n2ccc3ccccc32)s1,Percent Effect,"30.3 µM, […]",32.92%
O=C(NCCCN1CCOCC1)c1ccc(-n2ccc3ccccc32)s1,Percent Effect,"30.3 µM, […]",90.86%
CCN(CC)CCNC(=O)c1ccc(-n2ccc3ccccc32)s1,Percent Effect,"30.3 µM, […]",95.71%
CCN(CC)CCNC(=O)c1cnc(C(C)(C)C)s1,Percent Effect,"30 µM, 30.03 µM",10.1%
O=C(NCCN1CCOCC1)c1ccc(-n2ccc3ccccc32)s1,Percent Effect,"30 µM, 30.03 µM",37.35%
CCC1CN(CC(=O)NCCN(CC)CC)c2ccccc2S1 (configuration not stated),Percent Effect,"30.3 µM, […]",24.72%
Cn1ccc2c(C(=O)NCCCN3CCCC3)cccc21,Percent Effect,"30.3 µM, […]",16.97%
CCOCCCC(=O)Nc1[nH]nc(-c2ccncc2)c1C,Percent Effect,"30.3 µM, […]",25.28%
CC(C)(O)C1CCN(C(=O)Nc2nc(-c3ccccc3)ns2)CC1,Percent Effect,"30 µM, 30.03 µM",46.85%
CC(C)(CO)CCCNC(=O)N1CCc2c(F)ccc(F)c2C1,Percent Effect,"30.3 µM, […]",-32.7%
COc1cc(N2CC[C@H](O)[C@@H]2Cc2cnn(C)c2)ncn1,Percent Effect,"30 µM, 30.03 µM",12.89%
COc1ccccc1C(=O)N1C[C@@H]2CCCCN(CC(N)=O)[C@@H]2C1,Percent Effect,"30.3 µM, […]",-33.88%
O=C(Nc1ccccn1)N(CCO)Cc1ccccc1Br,Percent Effect,30 µM,5.548%
CN1CCN(Cc2ccc(-c3ccc(C(N)=O)cc3)nc2)CC1,Percent Effect,"30.3 µM, […]",77.28%
CN1CCN(Cc2ccc(-c3ccc4[nH]ccc4c3)nc2)CC1,Percent Effect,"30.3 µM, […]",-38.55%
CN1CCN(Cc2ccc(-c3ccc(-c4ccn[nH]4)cc3)nc2)CC1,Percent Effect,"30.3 µM, […]",8.288%
CS(=O)(=O)N1CC[C@H]2OCC[C@@]2(C(=O)NCc2ccccn2)C1.O=C(O)C(F)(F)F,Percent Effect,"30.3 µM, […]",38.61%
CC(C)N1CC2(CCCN(c3ccccn3)C2)CCC1=O (configuration not stated),Percent Effect,"30.3 µM, […]",24.82%
CC(C)N1CC2(CCC1=O)CCN(c1ccnc3ccccc13)CC2,Percent Effect,"30.3 µM, […]",16.36%
CC(C)N1CC2(CCCN(c3ccnc4ccccc34)C2)CCC1=O (configuration not stated),Percent Effect,"30.3 µM, […]",61.79%
CN1CCN(C(=O)c2cccc(S(=O)(=O)NCC3(C)COC3)c2)CC1,Percent Effect,"30.3 µM, […]",33.44%
COc1cc(NCc2c(C)noc2C)c(OC)cc1Cl,Percent Effect,"30.3 µM, […]",13.7%
COc1cc(Cl)c(NCc2c(C)noc2C)cc1OC,Percent Effect,"30.3 µM, […]",14.57%
COC(=O)COc1cc(NCc2c(C)noc2C)c(Cl)cc1C,Percent Effect,"30.3 µM, […]",56.06%
CN1C(=O)COc2ccc(NC(=O)CCc3nc4cccnc4[nH]3)cc21,Percent Effect,"30.3 µM, […]",53.55%
CN1C(=O)COc2cc(NC(=O)CCc3nc4cccnc4[nH]3)ccc21,Percent Effect,"30.3 µM, […]",33.08%
O=C(CCc1nc2cccnc2[nH]1)Nc1ccc2c(c1)NC(=O)CO2,Percent Effect,"30.3 µM, […]",20.44%
O=C(N[C@@H]1CCN(C(=O)c2cc[nH]c2)C[C@H]1O)c1ccccn1,Percent Effect,"30.3 µM, […]",4.682%
CN1CCC(CNC(=O)c2cccc(CN3CCCCCC3)c2)C1 (configuration not stated),Percent Effect,"30.3 µM, […]",-20.09%
CCC[C@H]1CN(S(C)(=O)=O)C[C@@H]1NC(=O)CCOCC,Percent Effect,"30.3 µM, […]",-29.93%
O=C(Nc1ccccc1)c1n[nH]c(-n2cnnc2)n1,Percent Effect,"30.3 µM, […]",15.16%
Cc1ccc(NC(=O)c2n[nH]c(-n3cnnc3)n2)cc1,Percent Effect,"30.3 µM, […]",53.89%
CCc1ccc(NC(=O)c2n[nH]c(-n3cnnc3)n2)cc1,Percent Effect,"30.3 µM, […]",-23.27%
O=C(NCC(O)(c1ccco1)C1CC1)c1ccccc1F (configuration not stated),Percent Effect,"30.3 µM, […]",-8.312%
CCCS(=O)(=O)CCN1CCOC(c2ccsc2)C1 (configuration not stated),Percent Effect,"30.3 µM, […]",22.47%
CNS(=O)(=O)CC(=O)N1CCC(c2ccc(F)c(F)c2)CC1,Percent Effect,"30.3 µM, […]",9.155%
CC(C)c1nnc2n1CCN(C(=O)c1ccc3c(c1)NC(=O)CO3)C2,Percent Effect,"30.3 µM, […]",10.03%
O=C(C1CCC1)N1C[C@@H]2CCN(c3cccnc3)C[C@@H]2C1.O=C(O)C(F)(F)F,Percent Effect,"30.3 µM, […]",7.145%
Fc1cccc(N2C[C@H]3CCN(c4cccnc4)C[C@H]3C2)c1.O=C(O)C(F)(F)F,Percent Effect,"30 µM, 30.03 µM",57.72%
O=C(O)C(F)(F)F.O=C(c1ccc(F)cc1)N1C[C@@H]2CCN(c3cccnc3)C[C@@H]2C1,Percent Effect,"30.3 µM, […]",-2.032%
CCn1cnnc1C1CCN(C(=O)c2cccc3c2ccn3C)CC1,Percent Effect,"30 µM, 30.03 µM",34.62%
CNC(=O)Cc1ccc(NC(=O)NC2(c3cccc(F)c3)CC2)cc1,Percent Effect,"30.3 µM, […]",15.99%
Cc1ccc(-c2cccc(N3CCC(NC4CCOCC4)CC3)c2)cc1,Percent Effect,"30.3 µM, […]",88.48%
Cc1nc(-c2cccc(N3CCC(NC4CCOCC4)CC3)c2)cs1,Percent Effect,"30.3 µM, […]",22.64%
Clc1cccc(-c2cccc(N3CCC(NC4CCOCC4)CC3)c2)c1,Percent Effect,"30.3 µM, […]",97.72%
CCc1cccc(N2CCC(NC(=O)C3CCOCC3)CC2)c1,Percent Effect,30 µM,8.469%
Cc1nnc(-c2cccc(N3CCC(NC4CCSC4)CC3)c2)s1 (configuration not stated),Percent Effect,"30.3 µM, […]",17.73%
O=C(Cc1cccc(O)c1)NC1CCN(c2cccc(Cl)c2)C1 (configuration not stated),Percent Effect,"30.3 µM, […]",5.178%
